About 20,000 (21%) of roughly 96,000 compounds were called active.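 How the source made its calls: active means CYP2C19 inhibition above a set limit at 5 µM in the primary screen (cut at about 50% in these data); inactive means the rest.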 The list is a sample of the results.
Each compound was assayed against Cytochrome P450 2C19 (Homo sapiens) (UniProt P33261) (assay: blockers of cytochrome P450 2C19 activity – biochemical, luminescence, ADME assay, primary screen (AID 778;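 further: plate controls were negative control wells for no effect and 2.5 mM tranylcypromine positive control for full effect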)). Settings: CYP2C19 Supersomes, luciferin-H EGE luminescence, 30 min; at 5 µM; active compounds read high.
Chain of Cytochrome P450 2C19 (Homo sapiens) (P33261 whole entry, looked up): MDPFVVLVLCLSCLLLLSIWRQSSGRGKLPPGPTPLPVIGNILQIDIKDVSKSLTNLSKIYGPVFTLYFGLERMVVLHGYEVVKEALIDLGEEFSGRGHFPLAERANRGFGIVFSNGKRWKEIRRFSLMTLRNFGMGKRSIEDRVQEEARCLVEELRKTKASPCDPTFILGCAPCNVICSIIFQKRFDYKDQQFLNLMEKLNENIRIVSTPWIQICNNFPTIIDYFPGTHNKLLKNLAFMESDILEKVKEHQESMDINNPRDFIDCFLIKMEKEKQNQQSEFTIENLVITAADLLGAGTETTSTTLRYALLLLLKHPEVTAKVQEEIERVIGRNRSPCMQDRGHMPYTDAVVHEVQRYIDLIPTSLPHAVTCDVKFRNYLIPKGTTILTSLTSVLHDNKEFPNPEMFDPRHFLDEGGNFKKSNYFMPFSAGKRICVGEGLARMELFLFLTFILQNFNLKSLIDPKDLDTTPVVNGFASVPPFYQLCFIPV

Compound	inhibition
N#Cc1nc(COc2ccc(-c3ccccc3)cc2)oc1NCc1cccnc1	51.7% (active)
COc1ccc(-c2cc(C3CCN(c4ncccc4[N+](=O)[O-])CC3)[nH]n2)cc1	84.8% (active)
Cc1nc2c(-c3ccc(F)cc3)c(C)nn2c(C)c1CCC(=O)NCc1ccco1	41.7% (inactive)
COc1ccc(OC)c(C(=O)c2coc3ccc(O)c(CN4CCOCC4)c23)c1	52.4% (active)
Cc1ccc(N2C(=O)S/C(=C/c3cn(C)c4ccccc34)C2=O)cc1	-7.8% (inactive)
CCOC(=O)c1cc(NC(=O)SCC(=O)O)c(C)nc1C	24.3% (inactive)
Cc1c(C#N)c2ncn(CC#N)c(=O)c2n1-c1ccccc1	-12.1% (inactive)
Cc1cccc(N2CCN(C(=O)c3cnn4c(C(F)F)cc(-c5ccccc5)nc34)CC2)c1C	51% (active)
CC(C)Cc1ccc(S(=O)(=O)N2CCN(C(=O)c3ccco3)CC2)cc1	28.1% (inactive)
CC(C)(C)NC(=O)NC(=O)COC(=O)CCC1CCCCC1	-4.7% (inactive)
CC(C)COC(=O)C1C2C=CC3(CN(C(C)c4ccc(Br)cc4)C(=O)C13)O2 (stereo not given)	31% (inactive)
CCCCSc1nnc(-c2ccc(NC(=O)CC)cc2)n1C	21.4% (inactive)
O=C(NCc1ccco1)C1CCCN(S(=O)(=O)c2cccc3nonc23)C1 (stereo not given)	18.2% (inactive)
COC(=O)c1ccc(CN(c2ccccc2OC)S(=O)(=O)c2cccs2)o1	98.5% (active)
O=C(Nc1ccccc1N1CCN(C(=O)c2ccccc2)CC1)c1ccc2c(c1)OCO2	67% (active)
CC(Oc1ccc(Cl)cc1)c1ccnn1S(C)(=O)=O (stereo not given)	69.5% (active)
Cc1ccc(N(NC(=O)C(C)(C)O)C(=O)c2ccccc2)cc1C	14.9% (inactive)
CC(=O)N1CCN(c2cccc(C)c2C)CC1	-2.5% (inactive)
O=C(NCc1ccccc1)[C@@H]1CSC2c3ccccc3C(=O)N21 (stereo not given in full)	81.2% (active)
C=C1c2cc(CC)ccc2NC(=O)N1c1ccc(C)cc1	32.6% (inactive)
CCc1nn(-c2cc(Oc3cccc4ccccc34)nc(-c3ccccc3)n2)c(N)c1C#N	0.4% (inactive)
CCCc1nc(N)nc2c1C(=O)CC(C)(C)C2	7.6% (inactive)

Compound	inhibition
CCCS(=O)(=O)C(=C1Nc2ccccc2N1)S(=O)(=O)CCC	8.6% (inactive)
COc1ccc(C(=O)Nc2ccccc2C(=O)N/N=C/c2ccc(O)c(OC)c2)cc1	87.2% (active)
CCOc1ccc(NC(=O)CN(C)CC(=O)Nc2cccc(Cl)c2C)cc1OCC	21.6% (inactive)
N#Cc1ccc(Oc2cc(C(F)(F)F)nc(-c3ccccn3)n2)cc1	6.7% (inactive)
Cn1c(/C(C#N)=C2/CCCCCN2)nc2ccccc21	47.6% (inactive)
COc1ccc(CC(=O)Nc2ccc(-c3nnc(-c4ccccc4)o3)cc2)cc1	18% (inactive)
CC(C)C(=O)Nc1cccc(C(=O)Nc2ccc3c(c2)OCO3)c1	30.7% (inactive)
O=C(NC1CCCCC1)c1ccc(CNc2c(N3CCOCC3)c(=O)c2=O)cc1	9.7% (inactive)
Cc1cc([N+](=O)[O-])c(-c2ccc(/C=N/n3cnnc3)o2)cc1Cl	63.7% (active)
O=C1N=C2SCCN2/C1=C\c1c(Cl)cccc1Cl	11.1% (inactive)
CCOC(=O)c1c(C)[nH]c(C)c1C(=O)CSc1nc(N)cc(N)n1	17.6% (inactive)
O=C(C1CC1)N1CCN=C1SCc1ccc(Cl)cc1	98.5% (active)
O=C(Nc1ccccc1)Nc1ccccc1C(=O)NCc1ccco1	79.3% (active)
CN(C)/C=C(/C(=O)c1ccc(Cl)cc1)S(=O)(=O)c1ccccc1	27.2% (inactive)
Cc1cc(C)cc(OCc2nnc(SCC(=O)OC3CCCCC3)o2)c1	4.2% (inactive)
CC(Oc1ccc(Cl)cc1)C(=O)Nc1ncccn1 (stereo not given)	30% (inactive)
COC(=O)[C@H](C)NC(=O)Nc1ccc(OC(F)(F)F)cc1	9.5% (inactive)
Cc1ccc(-c2c3c(=O)n(C)c(=O)n(C)c3cn2-c2ccccc2O)cc1	19% (inactive)
COc1cccc(-c2nnc(SCCOc3ccc4c(C)cc(=O)oc4c3)o2)c1	-15.6% (inactive)
COc1ncnc2c1N=C1CC(C)(C)CC(N)=C1S2	4.5% (inactive)
Nc1nc(C23CC4CC(CC(C4)C2)C3)cs1	40.8% (inactive)
Cc1cccc(NC(=O)c2sc3nc4c(c(-c5ccco5)c3c2N)CCC4)c1	13.8% (inactive)

Compound	inhibition
Cc1nc(-c2ccc(NC(=O)c3cccs3)cc2)cs1	12.8% (inactive)
Fc1ccc2[nH]c3c(N4CCN(Cc5ccc6c(c5)OCO6)CC4)ncnc3c2c1	61.2% (active)
Cc1cc(C(=O)CSc2nc(N)cc(=O)[nH]2)c(C)n1CCc1ccc(Cl)cc1	37% (inactive)
CCCN1C(=O)C(NS(=O)(=O)c2ccc(N)cc2)(C(F)(F)F)C(C(=O)OC)=C1C (stereo not given)	6.9% (inactive)
COc1ccc(Cl)cc1NC(=O)C1CC(=O)N(c2ccc(F)cc2)C1 (stereo not given)	74.3% (active)
COc1ccc(OC)c(N=Cc2c(O)[nH]c3ccccc23)c1	7.7% (inactive)
CC1CCCC(C)N1C(=O)CN1CCN(c2nc(-c3ccc(F)cc3)cs2)CC1 (stereo not given)	7.4% (inactive)
CC(=O)c1cnc(SCCN2C(=O)c3ccccc3C2=O)nc1C	57.8% (active)
CC(=O)NS(=O)(=O)c1ccc(NC(=O)/C=C/c2ccccc2Cl)cc1	4% (inactive)
COc1ccc(N2C(=O)CN=C2Nc2cccc(C)c2C)cc1OC	17.1% (inactive)
COc1cc(C(O)c2nc3ccccc3n2C)cc(OC)c1OC (stereo not given)	46.5% (inactive)
CCN(c1ccc2c(c1)OCO2)S(=O)(=O)c1cc(Br)cc2c1N(C(=O)C1CC1)CC2	51.5% (active)
COc1ccc([N+](=O)[O-])cc1C1NN=C(c2cccc3ccccc23)S1 (stereo not given)	32.4% (inactive)
Cc1cc(C)n(-c2nc(SCC(=O)N3CCCC3)c3c4c(sc3n2)CCCC4)n1	49.7% (inactive)
CCOC(=O)N1CCN(C(=O)c2ccc(CN(c3ccc(C)c(C)c3)S(C)(=O)=O)cc2)CC1	57.3% (active)
CCOC(=O)C1=C(C)N=c2s/c(=C\C(=O)OC)c(=O)n2C1c1ccc(OC)cc1 (stereo not given)	67.5% (active)
O=C(COC(=O)c1ccc(S(=O)(=O)N2CCc3ccccc3C2)cc1)NC(=O)NCc1ccco1	8.9% (inactive)
O=C(CSc1nnc(-c2ccco2)o1)NCC(=O)c1ccccc1	0.5% (inactive)
Cc1cc(C)cc(NC(=O)N2CCC(NC(=O)c3ccc(F)cc3)CC2)c1	-9.5% (inactive)
O=C(Cc1cccc2ccccc12)Nc1ccc2oc(-c3ccccc3)nc2c1	5.7% (inactive)
CC1C/C(=N/NC(=O)c2cccs2)CC(C)(C)C1 (stereo not given)	41.9% (inactive)
